Shown are actives, neighbours in structure and some others; about 4.6% of the full set was active somewhere.
Hsp90 Hop PPI: changes Hsp90-Hop TPR2A binding signal, up or down; 71,000 tested, 0.44% active; AlphaScreen TPR2A-His6 binding biotin-Hsp90 C-terminal peptide; Potency, µM (highest dose often 57 µM), inactives show top-dose activity change, negative = inhibition; AID 595; active means well fitted curve in either direction with a large enough effect; inconclusive means small, poorly fitted or top-dose-only effect, or another doubt; further: on the % scale 0 is the no-effect control and ±100 the full control effect
Tau filament bind: binds recombinant human tau filaments | P10636 | recombinant tau filaments, thioflavin S fluorescence, 15 h; filaments grown with octadecylsulfate alongside compound | Potency, µM (highest dose often 57.1 µM), without a hit: top-dose activity change, negative = inhibition | 71,000 tested, 2% active | AID 596;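 further: on the % scale 0 is the no-effect control and ±100 the full control effect; actives lower thioflavin S fluorescence by blocking filaments or displacing dye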
Target sequence (P10636 whole entry, looked up): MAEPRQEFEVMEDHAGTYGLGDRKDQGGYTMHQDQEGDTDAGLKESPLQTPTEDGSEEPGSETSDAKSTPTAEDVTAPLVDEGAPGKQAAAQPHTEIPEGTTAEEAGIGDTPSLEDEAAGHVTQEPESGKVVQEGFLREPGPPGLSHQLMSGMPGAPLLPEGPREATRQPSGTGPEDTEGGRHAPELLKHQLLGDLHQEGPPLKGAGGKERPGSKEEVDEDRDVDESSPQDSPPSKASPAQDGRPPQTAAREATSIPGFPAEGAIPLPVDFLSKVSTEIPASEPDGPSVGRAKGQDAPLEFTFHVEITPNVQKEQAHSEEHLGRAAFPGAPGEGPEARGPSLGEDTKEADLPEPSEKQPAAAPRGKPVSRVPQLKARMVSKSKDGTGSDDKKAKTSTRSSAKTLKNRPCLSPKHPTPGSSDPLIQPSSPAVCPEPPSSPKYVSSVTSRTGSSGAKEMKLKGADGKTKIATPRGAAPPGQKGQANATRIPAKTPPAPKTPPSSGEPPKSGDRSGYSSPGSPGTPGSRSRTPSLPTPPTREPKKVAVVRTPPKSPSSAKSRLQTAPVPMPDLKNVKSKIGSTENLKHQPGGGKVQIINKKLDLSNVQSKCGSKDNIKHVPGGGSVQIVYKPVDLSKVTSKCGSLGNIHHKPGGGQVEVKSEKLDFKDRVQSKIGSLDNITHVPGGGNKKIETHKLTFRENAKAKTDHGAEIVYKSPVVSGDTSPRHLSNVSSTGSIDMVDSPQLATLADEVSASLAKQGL
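Read-out: ThS fluorescence, 450 nm excitation/510 nm emission; lower signal marks blocked filament formation or displaced dye. Tau at 1 uM with 30 uM ODS, 10 uM ThS, 5 mM DTT, 100 mM NaCl, 10 mM HEPES pH 7.4; 15 h, 37 C.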
15-hLO inh: inhibitors of human 15-lipoxygenase (ALOX15). purified 15hLO-1, xylenol orange hydroperoxide absorbance. P16050. 74,000 tested, 1.4% active. Potency, µM (highest dose often 57.1 µM), inactives show at the top dose activity change, negative = inhibition, most hits filed as inhibitors. AID 887; further: on the % scale 0 is the no-effect control and ±100 the full control effect; nearly all actives have a fitted effect of over 55% in size
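Inhibition is scored from a chromogenic endpoint. After 15 min enzyme-compound contact, arachidonic acid (50 uM final) reacts 6 min with 40 nM 15hLO-1 at room temperature, then Fe-XO reagent is added for 30 min and absorbance ratio recorded.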
GBA mod: alters purified human glucocerebrosidase activity. AID 360. 48,000 tested, 1.1% active. P04062. purified enzyme, resorufin glucoside fluorescence (screen aimed at inhibitors), 20 min. Potency, µM; in the data active means potency below about 15 µM; inconclusive means mostly about 16 µM to 33 µM;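 further: the screen sought inhibitors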
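Normal human glucocerebrosidase (0.2 nM final) was assayed with resorufin β-D-glucopyranoside (30 uM final) in 50mM citric acid/KH2PO4, 10mM sodium taurocholate, 0.01% tween-20, pH 5.9. Compounds were titrated; fluorescence (Ex 548, Em 600) read after 20 min at RT.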
USP2a inh: blocks human ubiquitin-specific protease USP2a; O75604; USP2a enzymatic assay, qHTS inhibition; Potency, µM (doses to about 38.3 µM), without a hit: at the highest dose activity change, negative = inhibition, most hits filed as inhibitors; 60,000 tested, 0.1% active; further: nearly all actives have a fitted effect of over 60% in size
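USP2 core (20 nM final) was preincubated with compound for 30 min at RT in 20 mM Tris-HCl pH 8.0, 2 mM CaCl2, 2 mM beta-mercaptoethanol; Ub-PLA2 (20 nM) plus NBD C6-HPC (20 uM) then added, fluorescence read after 2.5 h.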
PK Bst: pyruvate kinase (B. stearothermophilus) modulation | purified pyruvate kinase, luminescence ATP production; ribose 5-phosphate activator present at AC10 | Potency, µM | 51,000 tested, 1.2% active | AID 361; in the data active means potency below about 11 µM; inconclusive means mostly about 12 µM to 25 µM;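 the screen sought inhibitors and activators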;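 further: scaled between full activation by ribose 5 phosphate and full inhibition by luteolin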
Starred values were filed as active, the others as inactive; i = inactive; ? = inconclusive; / = no result shown; [ ] = another dose, or the depositor's remark. Unless noted, the call rests on the fitted dose curve; in most records, active means well fitted curve in the direction sought with a large enough effect; inconclusive means small, poorly fitted or top-dose-only effect, or another doubt; inactive means no such curve, though single readings can be large; an effect the other way counts as inactive or inconclusive. Potency means the concentration at half of the fitted maximal effect.

SMILES	Hsp90 Hop PPI	Tau filament bind	15-hLO inh	GBA mod	USP2a inh	PK Bst
COC(=O)c1ccc(Cl)c(NC(=O)CN2CCOCC2)c1	-1%	1%	2%	>77	-3%	>57
c1ccc(-c2ccccn2)nc1	13µM*	-5%	9%	/	-1%	/
O=C(COC(=O)CCc1ccc(S(=O)(=O)N2CCOCC2)cc1)Nc1ccc(Cl)cn1	0%	-1%	-10%	?	15%	>57
Cc1cc(C(=O)COC(=O)c2ccc3c(c2)OCO3)c(C)n1Cc1cccs1	1%	88%	-2%	14*	13%	/
Cc1cc(NC(=O)c2ccc3nc(-c4ccccc4)c(-c4ccccc4)nc3c2)no1	0%	4%	11%	14*	9%	>57
COc1ccccc1N1CCN(C(=O)c2ccc3nc(-c4ccco4)c(-c4ccco4)nc3c2)CC1	-19%	3.2µM*	20µM*	>77	17%	>57
N#Cc1c(N)nc(SCC(=O)OCc2ccccc2)c(C#N)c1-c1ccco1	1%	3%	16µM*	>77	57%	>57
CCCCCCCCCCCC1=C(O)C(=O)C=C(O)C1=O	?	3.2µM*	5µM*	/	60%	/
S=c1[nH]nc(COc2ccc(Cl)cc2)o1	-1%	2%	2%	>77	-3%	3.9*
CCOc1ccc2nc(NS(=O)(=O)c3ccc4c(c3)n(C)c(=O)n4C)sc2c1	-7%	i	?	>77	4%	/
CCC(=O)Nc1ccc2c(c1)C(=O)N(C1CCCCC1)C2=O	0%	1%	2%	>77	12%	>57
Nc1nnc(-c2ccco2)s1	-3%	-6%	2%	/	-2%	/
CN1C=CC=C/C1=C(\C#N)c1nc2ccccc2[nH]1	-7%	32µM*	-8%	>77	-5%	>57
CCN(CC)S(=O)(=O)c1cccc(-c2nnc(C(=O)c3ccc(C(F)(F)F)cc3)o2)c1	-10%	16µM*	-8%	>77	35%	>57
Cc1ccc(-c2cn3c(n2)CCCC3)cc1	-3%	7%	11%	>77	-7%	>57
O=C(OCC(=O)N1CCN(C(=O)c2ccco2)CC1)c1cc(-c2ccccc2)nc2ccccc12	-6%	-26%	-15%	>77	64%	?
CN=c1scc(C)n1/N=C/c1ccc(O)cc1O	-29%	-20%	-15%	>77	-7%	1.1*
COc1ccccc1CNc1ncncc1-c1ccccc1C	-2%	4%	?	/	-9%	/
COc1ccc(S(=O)(=O)Nc2ccc3c(c2)OCO3)cc1OC	-13%	25µM*	-3%	>77	31%	>57
CCCSc1nnc2n(Cc3ccccc3)c(=O)c3c4c(sc3n12)CCC4	/	/	/	/	/	>26
CCn1cc(Br)c(C(=O)NCc2ccco2)n1	-7%	-18%	-3%	>77	-7%	>57
Oc1cc(O)cc(/C=C\c2ccc(O)c(O)c2)c1	?	?	0.79µM*	/	-4%	/
CC(NC(=O)Cc1ccccc1)c1nc2ccccc2[nH]1 (stereo unspecified)	-2%	-5%	-2%	/	/	/
COc1cc(NS(=O)(=O)c2ccc(NC(=O)CSC3=NCCS3)cc2)nc(OC)n1	-4%	-1%	-7%	>77	2%	>57
CC1=c2c(oc3cc(O)c(Nc4c(C)cc(O)cc4O)c(C)c23)=CC(=O)C1=Nc1c(C)cc(O)cc1O	?	1.6µM*	?	/	/	/
SMILES	Hsp90 Hop PPI	Tau filament bind	15-hLO inh	GBA mod	USP2a inh	PK Bst
COc1cccc(CNC(=O)Cn2cc3c(n2)CCCC3)c1	1%	-2%	1%	/	/	/
COc1ccc2nc3cc(Cl)ccc3c(Nc3ccc(O)c(CN4CCN(C)CC4)c3)c2c1	-1%[11 µM]	0.25µM*	9%[11.4 µM]	/	/	/
O=C(CSc1nc(-c2ccco2)cc(C(F)(F)F)n1)Nc1cccnc1	-1%	0%	7%	>77	/	>57
CC(=O)Nc1ccc2nc(-c3ccccn3)[nH]c2c1	?	-10%	9%	>77	-23%	?
COCCn1nnnc1C(c1cc2cc(C)ccc2[nH]c1=O)N1CCCCCC1 (stereo unspecified)	50%	8%	?	>77	/	>57
O=C(c1cc(-c2ccncc2)nc2ccc(Br)cc12)N1CCN(c2ccccn2)CC1	-13%	32µM*	-8%	?	53%	?
O=C1CCCC2=C1C(c1ccccc1O)C1=C(CCCC1=O)O2	1%	-6%	1%	>77	-2%	>57
CCCCCc1nc2sc3c(c2c(=O)n1N)CCC3	/	/	/	/	/	>26
CCN(CC)c1nc2cc(OC)ccc2cc1C#N	25µM*	5%	-12%	>77	-8%	/
COC(=O)C1=C(C)N=C2SC(C)C(=O)N2C1c1ccc(C(=O)OC)cc1 (stereo unspecified)	/	/	/	/	/	>26
O=S1(=O)CC(O)C(NCc2cccnc2)C1 (stereo unspecified)	-2%	1%	4%	>77	-1%	>57
CC(=O)Nc1ccc(OCC(O)CN2CCN(c3ccc(C)c(Cl)c3)CC2)cc1 (stereo unspecified)	-7%	12%	-4%	>77	27%	>57
CC1CCC/C(=C\Nc2ccc3c(c2)OCO3)C1=O (stereo unspecified)	-21%	25µM*	-18%	>77	27%	i
COC(=O)c1cc(NC(=O)CC2NCCNC2=O)cc(C(=O)OC)c1 (stereo unspecified)	-9%	0%	9%	>77	-15%	>57
C=CCOc1ccc(C2NC(=O)NC(C)=C2C(=O)OC)cc1 (stereo unspecified)	-4%	1%	8%	>77	24%	>57
O=C(c1ccccc1)c1ccc(N2CCOCC2)c(F)c1	3%	-22%	32µM*	/	-7%	/
CC(C)COc1nc2ccccc2nc1C(C#N)C(=O)NC1CCCCC1 (stereo unspecified)	/	/	/	/	/	>26
COc1cccc(Nc2ncc3nc(C)c(=O)n(CCC#N)c3n2)c1	-5%	25µM*	2%	/	95%	/
CC1CN(c2nc3ccccn3c(=O)c2/C=C(\C#N)S(=O)(=O)c2ccccc2)CC(C)O1 (stereo unspecified)	-18%	20µM*	-11%	>77	21%	>57
COC(=O)c1cc(-c2ccc3c(c2)OCO3)nc2ccccc12	25µM*	38%	-13%	/	17%	/
CN(C)C(=O)c1ccc(-c2nc(NC3CCNCC3)c3ccccc3n2)cc1	2%	-7%	10%	/	70%	/
C=CCN1CCc2c(cc(O)c(O)c2Cl)[C@H](c2ccccc2)C1	?	-10%	?	/	18%	/
Cc1ccc(C2NC(=O)c3c(sc4c3CCN(C)C4)N2)o1 (stereo unspecified)	-11%	i	3.2µM*	>77	17%	>11
O=S1(=O)c2cccc3cccc(c23)N1Cc1ccc(-c2nnco2)cc1	19%	40%	-2%	?	34%	1.5*
Cc1nnc(NC(=O)c2ccccc2Br)s1	-2%	-2%	3%	3.9*	-2%	>57
Cc1cc(Cc2cc(Cc3cc(C)cc(C(C)(C)C)c3O)c(C)cc2C)c(O)c(C(C)(C)C)c1	-13%[11 µM]	?	-22%[11.4 µM]	/	/	/
COc1ccc(C2/C(=C(/O)c3ccccc3)C(=O)C(=O)N2CCO)cc1 (stereo unspecified)	/	/	-8%	/	/	/
Cc1cc(OCc2ccc(F)cc2)nc(-c2ccccc2O)n1	25µM*	17%	-2%	/	-7%	/
